Screening data as filed in PubChem BioAssay.
SRC1 inh = SRC1 coactivator transcriptional activity inhibitors, primary screen, cell-based, luminescence; HEK293 GAL4-SRC1 luciferase reporter; inhibition, % at 3.6 µM; 360,000 compounds, 0.12% hits; Nuclear receptor coactivator 1 (Homo sapiens), Q15788;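 active = inhibition above the campaign mean plus 3 SD, with each screening campaign given its own cutoff, cut at about 60% in these data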
NR5A2 inv ag = LRH-1 (NR5A2) inverse agonists, primary screen, cell-based, luminescence, HEK293T, StAR-luciferase reporter. Nuclear receptor subfamily 5 group A member 2 (Homo sapiens), O00482. AID 602396, 2012. 360,000 compounds, 0.13% hits. LRH-1 transfected, 24 h. inhibition, % at 3.6 µM;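 active = inhibition above the mean inhibition of all tested compounds plus 3 SD, cut at about 73% in these data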
Target sequence (O00482 whole entry, looked up): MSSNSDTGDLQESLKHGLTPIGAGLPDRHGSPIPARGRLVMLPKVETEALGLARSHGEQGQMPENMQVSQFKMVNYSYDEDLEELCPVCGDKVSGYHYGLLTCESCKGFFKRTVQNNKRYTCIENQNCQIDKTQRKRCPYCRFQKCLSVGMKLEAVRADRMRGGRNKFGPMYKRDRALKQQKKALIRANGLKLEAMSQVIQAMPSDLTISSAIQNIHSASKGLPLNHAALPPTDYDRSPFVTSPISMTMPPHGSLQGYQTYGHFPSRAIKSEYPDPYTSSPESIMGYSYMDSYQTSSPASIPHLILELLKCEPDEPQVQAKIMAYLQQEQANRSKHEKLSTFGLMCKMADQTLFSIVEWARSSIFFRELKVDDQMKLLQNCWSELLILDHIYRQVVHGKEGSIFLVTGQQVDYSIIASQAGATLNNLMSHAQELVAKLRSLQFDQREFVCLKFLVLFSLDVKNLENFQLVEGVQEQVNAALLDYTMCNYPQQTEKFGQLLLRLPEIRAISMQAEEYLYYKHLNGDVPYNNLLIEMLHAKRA
NCOA2 inhibitor = inhibition of GAL4-SRC2 driven luciferase reporter, primary screen, SRC2 inhibitor project, cell-based, luminescence. Nuclear receptor coactivator 2 (Homo sapiens), Q15596. inhibition, % at 9 µM. AID 651957, 2012. 370,000 compounds, 0.17% hits. HEK293 GAL4-SRC2 luciferase reporter;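 active = inhibition above the mean inhibition of all tested compounds plus 3 SD, set per campaign, cut at about 52% in these data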
NCOA3 inh = SRC3 coactivator transcriptional activity inhibitors, primary screen, cell-based, luminescence; Nuclear receptor coactivator 3 (Homo sapiens), Q9Y6Q9; HEK293 GAL4-SRC3 luciferase reporter; inhibition, % at 3.6 µM; 360,000 compounds, 0.17% hits; AID 588352, 2011;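 active = inhibition above a per-campaign cutoff, the mean of all compounds plus 3 SD, cut at about 60% in these data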;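 note: higher means less SRC3-driven luciferase light from the GAL4 reporter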
COUP-TFII inh = NR2F2 transcriptional activity inhibitors, primary screen, cell-based, luciferase reporter, HEK293T, luminescence | HEK293T NGFI-A luciferase reporter | inhibition, % at 8.6 µM | 370,000 compounds, 0.7% hits | AID 686940, 2013;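 active = inhibition above a per-plate cutoff, mean inhibition of test wells between control levels plus 3 SD, cut at about 38% in these data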;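 note: cells cotransfected with COUP-TFII expression vector driving the NGFI-A reporter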
VP16 Luc counter = Gal4-VP16 luciferase reporter inhibitors, counter-screen for COUP-TFII antagonist project, cell-based, luminescence, HEK293. 2,500 compounds, 25% hits. AID 687007, 2013. shares compounds with COUP-TFII inh. inhibition, % at 8.5 µM; in the data active = inhibition above about 13%
NR2F2 inh conf = NR2F2 transcriptional activity inhibitors, confirmation, cell-based, luciferase reporter, HEK293, triplicate; shares compounds with COUP-TFII inh; HEK293 NGFI-A luciferase reporter, luminescence; inhibition, % at 8.5 µM; 2,500 compounds, 45% hits;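 active = mean inhibition over three repeats above a set limit taken from the earlier primary screen, cut at about 38% in these data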
Large screens that a line does not name were inactive (follow-up assays come after a bar, where shown). The list is not random: actives were taken first. Their share in the collection is about 0.84%.

Nc1ncnc(N2CCc3ccccc32)c1[N+](=O)[O-]	SRC1 inh 73, NCOA3 inh 65
CC1=C(C(=O)NC2CCCc3c2cnn3-c2ccc(F)cc2F)OCCO1 (centres undefined)	COUP-TFII inh 47 | VP16 Luc counter inactive | NR2F2 inh conf inactive
CCN(CC)S(=O)(=O)c1ccc(/C=C/C(=O)Nc2ccc(Br)cc2F)cc1	COUP-TFII inh 56 | VP16 Luc counter inactive | NR2F2 inh conf 70
Cc1ccc(NC(=O)c2cc3c(s2)CCCC3)cc1S(=O)(=O)Nc1ccccc1Cl	COUP-TFII inh 40.4 | VP16 Luc counter inactive | NR2F2 inh conf inactive
COC(=O)[C@]12C[C@H](CC(=O)NCCC(C)C)C(=O)N(Cc3ccc(Cl)cc3Cl)C1=C[C@H](COCc1ccccc1)O[C@@H]2C	none (no result: SRC1 inh, NR5A2 inv ag, NCOA3 inh)
Cc1ccc(OCc2nnc(SCc3nc4ccccc4[nH]3)n2Cc2ccco2)cc1	COUP-TFII inh 41.6 | VP16 Luc counter inactive | NR2F2 inh conf inactive
COc1ccccc1NS(=O)(=O)c1cc(NC(=O)c2ccc(Cl)nc2)ccc1Cl	COUP-TFII inh 68 | VP16 Luc counter 15 | NR2F2 inh conf 60
O=C(c1ccccc1)N1CCC(c2nc(-c3ccc(S(=O)(=O)NCC4CCCO4)cc3)no2)CC1 (centres undefined)	none
COCCN1Cc2cc(C(=O)OC)c3c(c2C1=O)c1cc(OC)ccc1n3S(C)(=O)=O	none (no result: SRC1 inh, NR5A2 inv ag, NCOA3 inh)
CCCCC(Nc1ncnc2ccccc12)C(=O)O (centres undefined)	none
Cc1ccc2nc(-c3ccc(NC(=O)CSc4nnc(-c5ccccc5)n4Cc4ccco4)cc3)sc2c1	none (no result: SRC1 inh, NR5A2 inv ag, NCOA3 inh)
O=c1cc(CSc2nnc(-c3cccs3)n2Cc2ccccc2)nc2sc3ccccc3n12	COUP-TFII inh 62 | VP16 Luc counter inactive | NR2F2 inh conf inactive
CCc1ccc(OCC(=O)O/N=C(\N)c2ccccn2)cc1	none
Cc1cccc(N2CC(C(=O)Nc3ccc(S(=O)(=O)N4CCOCC4)cc3)CC2=O)c1C (centres undefined)	none
O=C(NC1CCCCC1)C(c1ccc(F)cc1)N(CCCN1CCOCC1)C(=O)c1ccc(CN2CCOCC2)o1 (centres undefined)	SRC1 inh 93
O=C(CN(CCc1ccccc1)S(=O)(=O)c1ccc(Cl)s1)N1CCOCC1	none (no result: SRC1 inh, NR5A2 inv ag, NCOA3 inh)
CN(Cc1ccccc1)C(=O)c1ccc(NC(=O)Cc2ccc(NC(=O)C3CCCN(C(=O)CCc4ccccc4)C3)cc2)cc1 (centres undefined)	COUP-TFII inh 75.3 | VP16 Luc counter inactive | NR2F2 inh conf 69.7
COCCn1c(C)c(C)c2c(NCCc3ccccc3)ncnc21	COUP-TFII inh 47 | VP16 Luc counter inactive | NR2F2 inh conf 64
C[C@H]1[C@@H](OC(=O)NCc2cccc(Cl)c2)CC[C@@]23CCCN2C(=O)CCC[C@@H]13	none (no result: SRC1 inh, NR5A2 inv ag, NCOA2 inhibitor, NCOA3 inh)
CCc1cccc(NC(=O)Cc2ccc(OC)c(OC)c2)c1	COUP-TFII inh 40 | VP16 Luc counter inactive | NR2F2 inh conf inactive
O=CN1CCN(C(=O)C2CCN(c3ncnc4c3sc3cccc(F)c34)CC2)CC1	none (no result: SRC1 inh, NR5A2 inv ag, NCOA3 inh)
COc1cc2[nH]c(C(=O)Nc3ccc4c(c3)OCCO4)cc2c(OC)c1OC	none
Nc1nc(F)nc2c1ncn2[C@@H]1O[C@H](CO)[C@@H](O)[C@@H]1O	none
Nc1ncnc2c1ncn2[C@@H]1O[C@H](C(=O)N[C@@H](CCc2ccccc2)C(=O)N2CCN(C(=O)N3CCOCC3)CC2)[C@@H](O)[C@H]1O	none (no result: SRC1 inh, NR5A2 inv ag, NCOA3 inh)
CC1C/C(=C\c2cccnc2)C(=O)/C(=C/c2cccnc2)C1 (centres undefined)	NCOA2 inhibitor 80, COUP-TFII inh 96 | VP16 Luc counter 91 | NR2F2 inh conf 105
CCc1ccc(/C=C2\SC(=S)N(CCCC(=O)NC3=NCCS3)C2=O)cc1	NCOA2 inhibitor 55
O=C1/C(=C/c2cccnc2)CCc2c1[nH]c1ccccc21	none
CC(C)CNC(=O)OCc1cn(Cc2cccc(C(F)(F)F)c2)nn1	none (no result: SRC1 inh, NR5A2 inv ag, NCOA3 inh)
COc1ccc2cc3[n+](cc2c1O)CCc1cc2c(cc1-3)OCO2	none (no result: SRC1 inh, NCOA3 inh)
O=C(CSc1nnc(-c2ccccc2)n1-c1ccc(Cl)cc1)c1ccc(F)cc1	none (no result: SRC1 inh, NR5A2 inv ag, NCOA3 inh)
COc1ccc(NC(=O)COc2ccccc2Cc2ccccc2)cc1S(N)(=O)=O	COUP-TFII inh 43.5 | VP16 Luc counter inactive | NR2F2 inh conf inactive
CCc1ccc(-c2nc(CN3CCCC(C(=O)NCCc4ccc(OC)c(OC)c4)C3)c(C)o2)cc1 (centres undefined)	COUP-TFII inh 49 | VP16 Luc counter inactive | NR2F2 inh conf inactive
CN(C)S(=O)(=O)N1CCC(Oc2cccc(C(=O)NC3CCCCC3)c2)CC1	COUP-TFII inh 57 | VP16 Luc counter inactive | NR2F2 inh conf 40
COC(=O)C1=C(C)N(Cc2ccccc2C(F)(F)F)C(=NCc2ccc(OC)cc2)NC1c1ccc(C(F)(F)F)cc1 (centres undefined)	none (no result: SRC1 inh, NR5A2 inv ag, NCOA3 inh)
COc1cc(CC(=O)Nc2cccc(SC)c2)cc(OC)c1OC	COUP-TFII inh 37 | VP16 Luc counter inactive | NR2F2 inh conf inactive
Cc1ccc(S(=O)(=O)Nc2ccc(NC(=O)Nc3cccc(C(F)(F)F)c3)cc2)cc1	none
Cc1nc(SCc2cccc(C(=O)O)c2)nc2c1CCCC2	NCOA2 inhibitor 53, COUP-TFII inh 52 | VP16 Luc counter 23 | NR2F2 inh conf inactive
CCn1c(SCC(=O)c2[nH]c(C)c(C(C)=O)c2C)nnc1-c1cccs1	COUP-TFII inh 52.4 | VP16 Luc counter inactive | NR2F2 inh conf inactive
CCCCN1C(=O)N2Cc3cc(OC)ccc3C2CS1(=O)=O (centres undefined)	none (no result: SRC1 inh, NR5A2 inv ag, NCOA3 inh)
CC(=O)Nc1ccc(SCC(=O)c2cc(C)n(-c3ccccc3F)c2C)cc1	COUP-TFII inh 66.9 | VP16 Luc counter 35.0 | NR2F2 inh conf 64.3
CC(C)(C)C(=O)NCCCc1nc2ccccc2n1CCCOc1ccc(Cl)cc1	COUP-TFII inh 60.4 | VP16 Luc counter inactive | NR2F2 inh conf inactive
